Screening results (PubChem)
GDH-TPI counter – GDH-TPI coupling enzyme inhibitors, primary screen, artefact control for M. tuberculosis FBA inhibitor project, biochemical, absorbance, full deck; GDH-TPI coupled enzyme counterscreen, NADH absorbance; inhibition, % at 4.8 µM; hit rate 1.2% among 360,000; in the data active means inhibition above about 30%
BoNT F protease – BoNT/F light chain protease inhibitors, primary screen, biochemical, flow cytometry, MLPCN library. Multiplex microsphere protease cleavage assay. Botulinum neurotoxin type F light chain protease (Clostridium botulinum). hit rate 0.22% among 360,000. inhibition, % at 10 µM; in the data active means inhibition above about 35%, passing the limit was not always enough; inconclusive means no clear call, values can overlap the other calls
Anthrax LF prot – Bacillus anthracis LF protease inhibitors, primary screen, biochemical, multiplex microsphere, MLPCN library; multiplex microsphere protease cleavage assay; hit rate 0.12% among 360,000; inhibition, % at 10 µM; AID 588501, 2011
Mtb FBA inh – Mtb FBA enzyme inhibitors, primary screen, biochemical, fluorescence, strain H37Rv | AID 588726, 2011 | Fructose-bisphosphate aldolase (Mycobacterium tuberculosis (strain ATCC 25618 / H37Rv)), … | inhibition, % at 1 µM | hit rate 2.3% among 360,000 | purified M. tuberculosis FBA, fluorescence read-out; in the data active means inhibition above about 27%
Autofluor counter – counter-screen for toxin protease inhibitors: compound fluorescence. fluorescence intensity (concentration not given with the values). hit rate 3.1% among 360,000. compound autofluorescence counterscreen, microsphere flow cytometry; stronger effect = higher value. AID 624483; in the data active means fluorescence intensity above about 16000; inconclusive means no clear call, values can overlap the other calls
BoNT A protease – BoNT/A light chain protease inhibitors, primary screen, biochemical, flow cytometry, MLPCN library | Botulinum neurotoxin type A light chain protease (Clostridium botulinum A str. ATCC 3502) | multiplex microsphere protease substrate cleavage | inhibition, % at 10 µM | hit rate 0.17% among 360,000 | AID 588499, 2011
Each line names hits and unclear results; the compound was inactive in the other large screens. An excerpt weighted towards active compounds, which were near 6.7% of everything screened. Unless noted, no stated cut-off is given here; in the data, active means inhibition above about 30%; inconclusive means no clear call, values can overlap the other calls; inactive means below that.

CC(=O)Oc1ccc(/C=c2\sc3ncnn3c2=O)cc1	Autofluor counter 22478
CCN(CC)S(=O)(=O)c1ccc(S(=O)(=O)Nc2ccc3c(c2)oc2ccccc23)cc1	Autofluor counter 20070, BoNT A protease inconclusive
O=C(CCCSc1nc2ccccc2s1)NC1=NCCS1	Autofluor counter 23045
NS(=O)(=O)c1ccc(NC(=O)COC(=O)/C(=C/c2cccs2)c2cccs2)cc1	GDH-TPI counter 42.0
CCOC(=O)N1CCC(NC(=O)C2CCN(S(=O)(=O)c3cccs3)CC2)CC1	Autofluor counter 20126
COc1cccc(NC(=O)N(C2CCCCC2)C(C)c2cccs2)c1 (stereo not drawn)	Autofluor counter 19720
CCc1cc2c(=O)c(Oc3ccccc3)c(C)oc2cc1O	Mtb FBA inh 185.9
CCCCCCCCCCCCCCCC(=O)Nc1ccn(C2OC(CO)C(O)C2O)c(=O)n1 (stereo not drawn)	none
COc1ccccc1CNC(=O)C(=O)NCC1OCCN1C(=O)c1ccc(Cl)cc1 (stereo not drawn)	none
COc1ccc(-c2nnc(NC(=O)c3ccco3)s2)cc1	GDH-TPI counter 45
Cc1ccc(/C=C/C2=NN(C)C(=O)CC2)cc1	none
COc1cc(Cn2nnc3ccccc32)ccc1O	BoNT F protease inconclusive
O=C1SC(SCc2ccccc2)=N/C1=C\c1ccco1	Autofluor counter 23038
O=C1C=CC(=Nc2ccc3c(c2)Cc2ccccc2-3)O1	none
COc1ccccc1-n1c(N)c(C(=O)NCC2CCCO2)c2nc3ccccc3nc21 (stereo not drawn)	Mtb FBA inh 113
COc1cc(/C=C/c2nc3ccccc3s2)cc(OC)c1O	none
CC(=O)Oc1ccc2cc(-c3nc4ccccc4n3C)c(=O)oc2c1	Mtb FBA inh active
CC(C)C(=O)c1ccc(O)c(O)c1	GDH-TPI counter 38
Cc1c(CCC(=O)NCC(=O)O)c(=O)oc2cc3occ(-c4ccccc4)c3cc12	none
CCC(=O)Nc1c(C)c(CC)nc2ccccc12	Autofluor counter 16775
Cc1ccc(CN2CCC(c3cc(-c4ccc(Cl)cc4)n[nH]3)CC2)cc1	BoNT F protease inconclusive
Cn1c(=O)n(C)c2cc(/C=N/NC(=O)c3ccc(Cl)cc3)ccc21	GDH-TPI counter 51
CCCc1cc(=O)oc2cc(OCC(=O)NCC3CCC(C(=O)O)CC3)ccc12 (stereo not drawn)	none
CC1CC(NC(=O)C2(C)CC2(Cl)Cl)CC(C)(C)C1 (stereo not drawn)	Autofluor counter 20800
CC(C)Oc1ccc(CNC(=O)c2ccc3c(c2)N(C)CCS3)cc1	Mtb FBA inh 140
CCOC(=O)c1ccc(Nc2nc(C)cc(C)n2)cc1	none
CCOc1ncccc1C(=O)OCC(=O)Nc1ccc(S(=O)(=O)N2CCOCC2)cc1	none
O=C(O)C1C2C=CC(C2)C1C(=O)NC1CCN(Cc2ccccc2)CC1 (stereo not drawn)	Autofluor counter 20434, BoNT A protease inconclusive
CCCC(=O)Nc1cccc(-c2cn3cccnc3n2)c1	Mtb FBA inh 189
CCCCCOC(=O)C(C)Sc1n[nH]c(=O)[nH]c1=O (stereo not drawn)	none
COc1ccc(OCC(=O)N/N=C/c2ccc(N(C)C)cc2)cc1	GDH-TPI counter 34
Cc1cc(C)nc(N2CCC(C(=O)NCCc3ccc(F)cc3)CC2)n1	Autofluor counter 26052, BoNT A protease inconclusive
NC(=O)c1cccc(N=Cc2cc(Cl)cc(Cl)c2O)c1	none
CCOc1ccc(CCNC(=O)C2CC(=O)N(Cc3ccc(OC)cc3)C2)cc1OCC (stereo not drawn)	none
CCCCCCSc1cccc(-c2nc3cc(C)ccn3c2NC2CCCCC2)c1	none
COc1ccc(Cn2nnnc2C(c2cc3ccc(OC)cc3[nH]c2=O)N2CCC(C)CC2)cc1 (stereo not drawn)	Autofluor counter 31718
CCNc1nc(Oc2ccc(C(=O)OC)cc2)nc(SC)n1	Autofluor counter 22097
C=C(C)CN(CC)c1nc(N)c(C#N)c(CC#N)c1C#N	Autofluor counter 20294, BoNT A protease inconclusive
O=c1[nH]c(=O)n(Cc2ccco2)c(O)c1C=NCc1ccc2c(c1)OCO2	Autofluor counter 22050
CCCCSc1nsc(NC(C)=O)n1	Autofluor counter 22275
Cn1cncc1C#Cc1ccc2c(=O)c3ccccc3oc2c1	GDH-TPI counter 41
COc1cc(/C=N/N(C)c2ccccc2)cc(Cl)c1O	GDH-TPI counter 40.5
CC(C1CC2CCC1C2)n1c(COc2ccccc2F)nnc1SCC(N)=O (stereo not drawn)	Mtb FBA inh active
O=C(CSc1nnc2ccccn12)c1ccc(Cl)cc1	none
CCOC(=O)C1(C)CCCN(C(=O)c2cc(F)cc(F)c2)C1 (stereo not drawn)	none
O=c1[nH]c(=S)n(Cc2ccc(F)cc2)c(O)c1C=NCc1cccnc1	GDH-TPI counter 35.0, Autofluor counter 16199
CCCS(=O)(=O)N1CCC(C(=O)NCCCN2CCCC2=O)CC1	none
Cc1nnc(NC(=O)c2ccco2)s1	none
COc1cc(C(=O)NC(C)C2CC3CCC2C3)cc(OC)c1OC (stereo not drawn)	none
COc1ccc2oc(=O)c(C(C)=O)cc2c1	none
O=C(CSCc1ccccc1)NCc1ccc2c(c1)OCO2	none
COc1ccc(NC(=O)NCc2ccncc2)c(OC)c1	Autofluor counter 22838, BoNT A protease inconclusive
CNC(=S)N(CCO)Cc1cc2cc3c(cc2[nH]c1=O)OCO3	Mtb FBA inh 33
Nc1ccc(-c2c3ccc(=O)cc-3oc3cc(O)ccc23)cc1C(=O)O	BoNT F protease inconclusive, Anthrax LF prot 128.2
CCOC(=O)Cn1nnc(-c2ccccc2)n1	BoNT F protease inconclusive
Cc1cccc(C(=O)NC2=NCCS2)c1	none
COC(=O)C1=C(C)N(C)C(=S)NC1c1ccc(Cl)cc1 (stereo not drawn)	none
CCNC(=S)Nc1ccc(N2CCCCC2)cc1	none
CCCCOC(=O)Nc1nnc(CCOCC)s1	GDH-TPI counter 47
COc1ccc(C(CC(=O)O)NC(=O)COc2ccccc2)cc1 (stereo not drawn)	none
Cc1nccn1-c1ncnc2sc3c(c12)CCCC3	none
CCOc1ccc(/C=N/NC(=O)Cc2csc(Nc3cccc(C(F)(F)F)c3)n2)cc1	none
Cc1ccc(CSc2ncnc3c2cnn3Cc2ccccc2)cc1	none
CCCC(=O)Nc1c2c(nn1-c1ccc(OC)cc1)CS(=O)(=O)C2	Autofluor counter 19921
O=C(N1CCOCC1)N1CCN(c2nc(-c3ccccc3)cs2)CC1	Autofluor counter 22285
